Test results reported in PubChem BioAssay.
Activity calls are given as the source filed them.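 How the source made its calls: active means viability loss from added drug above about 55%, and viability with drug at most 40%, in both replicates (limit read from the data, passing the limit was not always enough); inconclusive means both conditions met in only one replicate; inactive means neither replicate meets both conditions.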

assay: reversal of MRP1-mediated doxorubicin resistance, pilot screen, H69AR cells, doxorubicin co-treatment (AID 601); conditions: H69AR cells + 2 uM doxorubicin, CellTiter-Glo, 72 h; at 10 µM; stronger effect = higher value

Compound | differential viability (reversal)
CCOC(=O)c1cc(NC(=O)SCC(=O)O)c(C)nc1C | 2.72% (inactive)
Clc1c(CSc2nc3ccccc3o2)nc2sccn12 | 13.2% (inactive)
O=C(CCn1[nH]c(=O)c2ccccc2c1=O)NCCO | -2.56% (inactive)
CC12CCC(C(=O)N3CCN(C(=O)C45CCC(C)(C(=O)O4)C5(C)C)CC3)(OC1=O)C2(C)C | 20.1% (inactive)
COc1cccc(C2C(C(=O)c3cccs3)=C(O)C(=O)N2CCCn2ccnc2)c1OC (stereo not given) | 20.9% (inactive)
Cc1ccc(S(=O)(=O)N(CC(=O)N2CCC(C(N)=O)CC2)Cc2ccc(F)cc2)cc1 | 11.3% (inactive)
COc1ccc(N2CCN(C(=O)CSc3ccccc3)CC2)cc1 | 12.5% (inactive)
COc1ccccc1N1CCN(C(=O)C2CCN(S(=O)(=O)c3ccc(F)cc3)CC2)CC1 | 6.62% (inactive)
COCCN1C=C(C(=O)OC)C(c2cc3c(cc2Br)OCO3)C(C(=O)OC)=C1 | 3.38% (inactive)
CC1=C(C(N)=O)C(c2ccccn2)n2nc(SCc3ccccc3)nc2N1 (stereo not given) | -2.02% (inactive)
O=C(/C=C/N1CCOCC1)c1ccc(-c2ccccc2)cc1 | 7.73% (inactive)
CCOc1ccc(NS(=O)(=O)c2cc(Cl)ccc2OC)cc1 | -22.1% (inactive)
COc1ccc(NC(=O)CC2CCCCC2)cc1OC | 12.8% (inactive)
Cc1oc(-c2cccc(Cl)c2)nc1CN1CCC(C(=O)N2CCN(c3ccccc3F)CC2)CC1 | -24.7% (inactive)
O=C(Nc1ccc2c(c1)OCCO2)C1CCN(C(=O)c2ccc(F)cc2)CC1 | 5.68% (inactive)
CCOC(=O)Nc1c(O)ccc2oc(C)c(-c3ccccc3)c12 | 0.02% (inactive)
O=C(CCNS(=O)(=O)c1cccs1)Nc1ccccc1F | 8.57% (inactive)
CCOC(=O)N1CCN(C(=O)CN(C2CCCCC2)S(=O)(=O)c2ccc(F)cc2)CC1 | 5.98% (inactive)
O=C(COc1ccc(F)cc1)Nc1ccc(-n2cnnn2)cc1 | 12% (inactive)
O=C(Cn1c(=O)sc2ccccc21)NCCOc1ccccc1F | 13.6% (inactive)

Compound | differential viability (reversal)
O=C(c1ccco1)c1nnn(Cc2ccccc2)c1-c1ccccc1 | 3.42% (inactive)
O=C(Nc1ncc(Cc2ccccc2)s1)C1CCCO1 (stereo not given) | 10.9% (inactive)
CC1=C(C(=O)OC2CCCCCC2)C(c2ccc(C)o2)C2=C(CCCC2=O)N1 (stereo not given) | -3.5% (inactive)
CC12CN3CCN(CC(C3)C1(O)CN1CCCCC1)C2 (stereo not given) | 3.25% (inactive)
CCn1c(C(C#N)/C(=N\S(=O)(=O)c2cccs2)c2ccccc2)nc2ccccc21 (stereo not given) | -12.6% (inactive)
CCOC(=O)N1CCN(C(=O)c2cnn(-c3ccccc3)c2NC(=O)c2ccccc2F)CC1 | 12% (inactive)
O=C(CCC(=O)OCC(=O)c1ccccc1)NC1CCCCC1 | 14.9% (inactive)
O=C(Nc1nc2c(s1)CCCC2)C1COc2ccccc2O1 (stereo not given) | -10.7% (inactive)
CCN(CC)S(=O)(=O)c1ccc2c(c1)nc(SCn1nnc3ccccc3c1=O)n2CC | 8.64% (inactive)
Cc1ccc(N2C(=O)c3oc4ccccc4c(=O)c3C2c2cccc(O)c2)nc1 (stereo not given) | -11.7% (inactive)
COc1cc(C(=O)NCCc2ccc3c(c2)OCCO3)ccc1OCC(=O)N1CCOCC1 | 1.3% (inactive)
O=C(CN1CCN(Cc2ccccc2)CC1)NCC1COc2ccccc2O1 (stereo not given) | 6.56% (inactive)
Cc1nonc1NC(=O)c1ccccc1Br | 4.93% (inactive)
Cc1cc(NC(=O)CSc2nc3c(c(-c4cccnc4)c2C#N)CCC3)no1 | 6.63% (inactive)
Cc1onc(-c2ccccc2)c1C(=O)NCc1cccnc1 | 9.66% (inactive)
OC(CNCCc1ccccc1)c1ccccc1 (stereo not given) | 9.8% (inactive)
Cc1ccc(C)n1-c1ccc(N2CCOCC2)cc1 | -15.4% (inactive)
C#CCOC(=O)C1C2C=CC(C2)C1C(=O)O (stereo not given) | 11.9% (inactive)
Cc1ccc(C(=O)Nc2c(C(=O)N3CCOCC3)cnn2-c2ccccc2)cc1 | 16.5% (inactive)
Clc1cccc(-c2nnc(-c3ccccc3)o2)c1 | -4.06% (inactive)

same assay, conditions: H69AR cells + 2 uM doxorubicin, CellTiter-Glo, 72 h; measured here: viability with 2 uM doxorubicin; at 10 µM; stronger effect = lower value

Compound | viability
CCOC(=O)c1cc(NC(=O)SCC(=O)O)c(C)nc1C | 85.4%
Clc1c(CSc2nc3ccccc3o2)nc2sccn12 | 79.8%
O=C(CCn1[nH]c(=O)c2ccccc2c1=O)NCCO | 91.9%
CC12CCC(C(=O)N3CCN(C(=O)C45CCC(C)(C(=O)O4)C5(C)C)CC3)(OC1=O)C2(C)C | 84.7%
COc1cccc(C2C(C(=O)c3cccs3)=C(O)C(=O)N2CCCn2ccnc2)c1OC (stereo not given) | 88.3%
Cc1ccc(S(=O)(=O)N(CC(=O)N2CCC(C(N)=O)CC2)Cc2ccc(F)cc2)cc1 | 88.8%
COc1ccc(N2CCN(C(=O)CSc3ccccc3)CC2)cc1 | 83%
COc1ccccc1N1CCN(C(=O)C2CCN(S(=O)(=O)c3ccc(F)cc3)CC2)CC1 | 80.8%
COCCN1C=C(C(=O)OC)C(c2cc3c(cc2Br)OCO3)C(C(=O)OC)=C1 | 81.2%
CC1=C(C(N)=O)C(c2ccccn2)n2nc(SCc3ccccc3)nc2N1 (stereo not given) | 95.9%
O=C(/C=C/N1CCOCC1)c1ccc(-c2ccccc2)cc1 | 81.8%
CCOc1ccc(NS(=O)(=O)c2cc(Cl)ccc2OC)cc1 | 92.9%
COc1ccc(NC(=O)CC2CCCCC2)cc1OC | 90.2%
Cc1oc(-c2cccc(Cl)c2)nc1CN1CCC(C(=O)N2CCN(c3ccccc3F)CC2)CC1 | 57%
O=C(Nc1ccc2c(c1)OCCO2)C1CCN(C(=O)c2ccc(F)cc2)CC1 | 86.8%
CCOC(=O)Nc1c(O)ccc2oc(C)c(-c3ccccc3)c12 | 99.8%
O=C(CCNS(=O)(=O)c1cccs1)Nc1ccccc1F | 99.2%
CCOC(=O)N1CCN(C(=O)CN(C2CCCCC2)S(=O)(=O)c2ccc(F)cc2)CC1 | 91.7%
O=C(COc1ccc(F)cc1)Nc1ccc(-n2cnnn2)cc1 | 81.1%
O=C(Cn1c(=O)sc2ccccc21)NCCOc1ccccc1F | 85.8%

Compound | viability
O=C(c1ccco1)c1nnn(Cc2ccccc2)c1-c1ccccc1 | 81.7%
O=C(Nc1ncc(Cc2ccccc2)s1)C1CCCO1 (stereo not given) | 92.2%
CC1=C(C(=O)OC2CCCCCC2)C(c2ccc(C)o2)C2=C(CCCC2=O)N1 (stereo not given) | 101%
CC12CN3CCN(CC(C3)C1(O)CN1CCCCC1)C2 (stereo not given) | 89.2%
CCn1c(C(C#N)/C(=N\S(=O)(=O)c2cccs2)c2ccccc2)nc2ccccc21 (stereo not given) | 94.3%
CCOC(=O)N1CCN(C(=O)c2cnn(-c3ccccc3)c2NC(=O)c2ccccc2F)CC1 | 80%
O=C(CCC(=O)OCC(=O)c1ccccc1)NC1CCCCC1 | 86.1%
O=C(Nc1nc2c(s1)CCCC2)C1COc2ccccc2O1 (stereo not given) | 99%
CCN(CC)S(=O)(=O)c1ccc2c(c1)nc(SCn1nnc3ccccc3c1=O)n2CC | 74.6%
Cc1ccc(N2C(=O)c3oc4ccccc4c(=O)c3C2c2cccc(O)c2)nc1 (stereo not given) | 103%
COc1cc(C(=O)NCCc2ccc3c(c2)OCCO3)ccc1OCC(=O)N1CCOCC1 | 92%
O=C(CN1CCN(Cc2ccccc2)CC1)NCC1COc2ccccc2O1 (stereo not given) | 86.6%
Cc1nonc1NC(=O)c1ccccc1Br | 86.8%
Cc1cc(NC(=O)CSc2nc3c(c(-c4cccnc4)c2C#N)CCC3)no1 | 84.3%
Cc1onc(-c2ccccc2)c1C(=O)NCc1cccnc1 | 89.7%
OC(CNCCc1ccccc1)c1ccccc1 (stereo not given) | 81.4%
Cc1ccc(C)n1-c1ccc(N2CCOCC2)cc1 | 93.4%
C#CCOC(=O)C1C2C=CC(C2)C1C(=O)O (stereo not given) | 81.7%
Cc1ccc(C(=O)Nc2c(C(=O)N3CCOCC3)cnn2-c2ccccc2)cc1 | 75.3%
Clc1cccc(-c2nnc(-c3ccccc3)o2)c1 | 80.7%
